Test results as given in PubChem BioAssay (NCATS).
Inconclusive results are not listed. Calls of active or inactive are those of the source. Calls follow the shape of the dose curve; as a rule, active = well fitted cell-killing curve with a large enough effect; inconclusive = small, poorly fitted or top-dose-only effect; inactive = flat fitted curve, though single readings scatter.

Assay: Cellular viability qHTS for adrenocortical cancer (ACC) cell line SW-13 (AID 1963989); also: nearly all actives have a fitted effect of over 65% in size;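 as to activity (max response): cells grown in serum-free medium with ITS supplement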
Conditions: SW-13 ACC cells viability, CellTiter-Glo, 48 h; activity (max response): stronger effect = lower value
In short: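 Compound titrations (up to 46 uM final, in DMSO) were applied to SW-13 cells for 48 h at 37C/5% CO2. Reading used CellTiter-Glo after 20 min at room temperature; fitted curves yielded IC50 and efficacy.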
% is scaled to controls: 0 for no effect and ±100 for the full control effect; potency is read from the fitted curve at half-maximal effect.

Structure (SMILES) | activity (max response) | Potency
OCC(CO)N[C@H]1C[C@](O)(CO)[C@@H](O)[C@H](O)[C@H]1O | 4.01% (inactive) | –
Cc1c(F)ccc(C(=O)Nc2cc([N+](=O)[O-])ccc2N2CCN(C)CC2)c1Cl | -19.1% (inactive) | –
O=C(NCCCNC(=O)c1ccc[nH]c1=O)c1cc(-c2ccccc2)on1 | – | 22.4 µM (active)
COc1c(Nc2ncc(Cl)c(N[C@H]3[C@H](C(N)=O)[C@@H]4C=C[C@@H]3C4)n2)ccc2c1CCC(N1CCOCC1)CC2 (some centres undefined) | – | 15.8 µM (active)
O=C(NCc1cccc(O)c1)Nc1nc(-c2ccncc2)cs1 | -22.1% (inactive) | –
N#Cc1cc2cc(CN3CCC(Nc4ncnc5sc(CC(F)(F)F)cc45)CC3)c(O)cc2n1Cc1cn[nH]c1 | – | 14.1 µM (active)
CS(=O)(=O)N1CCC(NC(=O)c2[nH]ncc2NC(=O)c2c(Cl)cccc2Cl)CC1 | – | 3.98 µM (active)
Cc1cnc(NS(=O)(=O)c2ccc(N)cc2)nc1 | 9.12% (inactive) | –
CN(C)C(N)=NC(=N)N | 1.52% (inactive) | –
